The nature of test [1]: p53 stabilisation in HPV-positive human cells, imaging, p53-positive nuclei imaging, 24 h, 48 h (AID 1508601). The note with it: 24/48 h.
Test [2] addresses Cellular tumor antigen p53 (Homo sapiens) (UniProt P04637). Described as above. The note with it: 24/48 h, stronger effect = higher value.
The mark [3] stands for this setting: measured here: cell number at 24 h, Library stock concentration: 10 mM.
Setting [4] is: measured here: cell number at 48 h, Library stock concentration: 10 mM.
Where [5] appears, read: Library stock concentration: 10 mM.
Setting [6] is: measured here: p53 positive nuclei at 24 h, Library stock concentration: 10 mM.
[7] abbreviates: measured here: cell number at 24 h, Library stock concentration: 3.33 mM.
[8] abbreviates: measured here: cell number at 48 h, Library stock concentration: 3.33 mM.
The mark [9] stands for this setting: Library stock concentration: 3.33 mM.
[10] abbreviates: measured here: p53 positive nuclei at 24 h, Library stock concentration: 3.33 mM.
Where [11] appears, read: measured here: cell number at 24 h, concentration not given here.
[12] abbreviates: measured here: cell number at 48 h, concentration not given here.
Where [13] appears, read: measured here: p53 positive nuclei at 24 h, concentration not given here.

Several values for one entry are separate records, joined by “and”; a condition that tells them apart may be missing. Identical values can stand only once. The whole screen tested about 5,700 compounds, of which about 85 (1%) were called active. Cut-off read from the data, not from the text of the source: active = p53-positive nuclei above about 36% (passing the limit was not always enough); inactive = the rest. What follows is part of a selection rich in actives, with near analogues and random picks from the rest. More than one record can exist for a structure, and the calls need not agree.

Cellular tumor antigen p53 (Homo sapiens), sequence (P04637 whole entry, looked up): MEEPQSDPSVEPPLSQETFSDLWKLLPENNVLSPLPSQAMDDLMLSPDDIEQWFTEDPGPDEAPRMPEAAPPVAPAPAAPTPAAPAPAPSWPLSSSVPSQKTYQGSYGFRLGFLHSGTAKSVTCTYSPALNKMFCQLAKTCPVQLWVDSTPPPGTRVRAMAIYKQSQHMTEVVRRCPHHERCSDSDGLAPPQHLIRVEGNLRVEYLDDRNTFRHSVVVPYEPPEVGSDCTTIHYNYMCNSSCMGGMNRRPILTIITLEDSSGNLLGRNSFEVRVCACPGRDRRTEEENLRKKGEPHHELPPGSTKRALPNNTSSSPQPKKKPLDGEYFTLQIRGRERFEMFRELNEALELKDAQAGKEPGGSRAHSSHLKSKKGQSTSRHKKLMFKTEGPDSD

`CCN1CCN(Cc2ccc(NC(=O)c3ccc(C)c(Oc4ccnc5[nH]ccc45)c3)cc2C(F)(F)F)CC1`: the nuclei count, normalised in test [1] (measured here: cell number at 24 h, Library stock concentration: 80 uM) came to 106%; in test [1] (measured here: cell number at 24 h, Library stock concentration: 400 uM), 105%; in test [1] (measured here: cell number at 24 h, Library stock concentration: 2 mM), 97.9%; in test [1] (setting [3]), 101%; in test [1] (measured here: cell number at 48 h, Library stock concentration: 80 uM), 116%; in test [1] (measured here: cell number at 48 h, Library stock concentration: 400 uM), 108%. In addition, the nuclei count, normalised stood at 111% in test [1] (measured here: cell number at 48 h, Library stock concentration: 2 mM) and 112% in test [1] (setting [4]). Further, the p53-positive nuclei, normalised in test [2] (Library stock concentration: 80 uM) was -0.0678% (inactive); in test [2] (Library stock concentration: 400 uM) it was 0.0485% (inactive); in test [2] (Library stock concentration: 2 mM) it was -0.223% (inactive); in test [2] (setting [5]), -0.127% (inactive); in test [2] (measured here: p53 positive nuclei at 24 h, Library stock concentration: 80 uM), -0.156%; in test [2] (measured here: p53 positive nuclei at 24 h, Library stock concentration: 400 uM), -0.0165%. Further, the p53-positive nuclei, normalised was -0.102% in test [2] (measured here: p53 positive nuclei at 24 h, Library stock concentration: 2 mM) and -0.00926% in test [2] (setting [6]).

Regarding `COc1cccc2c1C(=O)c1c(O)c3c(c(O)c1C2=O)C[C@@](O)(C(=O)CO)C[C@@H]3OC1CC(N)C(OC2CCCCO2)C(C)O1` (stereo not given in full), the results for the nuclei count, normalised in test [1] (setting [7]) and in test [1] (setting [8]) were 43.4% and 38.3%, respectively. For the same compound, the figures for the p53-positive nuclei, normalised in test [2] (setting [9]) and in test [2] (setting [10]) were 16.4% (inactive) and 10.3%, respectively.

For the compound `COc1cccc2c1C(=O)c1c(O)c3c(c(O)c1C2=O)C[C@@](O)(C(=O)CO)CC3O[C@H]1CC(N)C(O)C(C)O1` (stereo not given in full), the nuclei count, normalised was 45.5% and 23.6% in test [1] (setting [7]); 36.1% and 17% in test [1] (setting [8]). Besides, the p53-positive nuclei, normalised in test [2] (setting [9]) was 21.6% (inactive) and 89.4% (active); in test [2] (setting [10]) it was 2.1% and 92.1%.

For the compound `C=C1C[C@H](O)[C@H](C/C=C\CCCC(=O)O)[C@H]1/C=C/C(=O)CCCCC`, the nuclei count, normalised in test [1] (setting [11]) is 111%; in test [1] (setting [12]) it was 105%. Also, the p53-positive nuclei, normalised is 0.125% (inactive) in test [2] (concentration not given here) and -0.0213% in test [2] (setting [13]).

Turning to `Nc1ccn(C2OC(CO)C(O)C2F)c(=O)n1` (stereo not given), the nuclei count, normalised in test [1] (measured here: cell number at 24 h, Library stock concentration: 500 nM) was found to be 115%; in test [1] (measured here: cell number at 24 h, Library stock concentration: 1.5 uM) it was 111%; in test [1] (measured here: cell number at 24 h, Library stock concentration: 4.6 uM) it was 77%; in test [1] (measured here: cell number at 24 h, Library stock concentration: 13.7 uM), 64.6%; in test [1] (measured here: cell number at 24 h, Library stock concentration: 41 uM), 64.5%; in test [1] (measured here: cell number at 24 h, Library stock concentration: 123 uM), 60.1%. The nuclei count, normalised in test [1] (measured here: cell number at 24 h, Library stock concentration: 370 uM) turned out to be 55.2%; in test [1] (measured here: cell number at 24 h, Library stock concentration: 1.111 mM), 59.3%; in test [1] (measured here: cell number at 24 h, Library stock concentration: 3.333 mM) it was 55.3%; in test [1] (setting [3]), 51.2%; in test [1] (measured here: cell number at 48 h, Library stock concentration: 500 nM) it was 115%; in test [1] (measured here: cell number at 48 h, Library stock concentration: 1.5 uM), 107%. Moreover, the nuclei count, normalised in test [1] (measured here: cell number at 48 h, Library stock concentration: 4.6 uM) stood at 62%; in test [1] (measured here: cell number at 48 h, Library stock concentration: 13.7 uM), 51.1%; in test [1] (measured here: cell number at 48 h, Library stock concentration: 41 uM), 50.8%; in test [1] (measured here: cell number at 48 h, Library stock concentration: 123 uM), 48.7%; in test [1] (measured here: cell number at 48 h, Library stock concentration: 370 uM), 44.4%; in test [1] (measured here: cell number at 48 h, Library stock concentration: 1.111 mM), 46.2%. Further, the nuclei count, normalised in test [1] (measured here: cell number at 48 h, Library stock concentration: 3.333 mM) was 45.1%; in test [1] (setting [4]), 41.5%. The p53-positive nuclei, normalised in test [2] (Library stock concentration: 500 nM) was -0.105% (inactive); in test [2] (Library stock concentration: 1.5 uM) it was -0.0067% (inactive); in test [2] (Library stock concentration: 4.6 uM), 0.019% (inactive); in test [2] (Library stock concentration: 13.7 uM) it was 0.162% (inactive); in test [2] (Library stock concentration: 41 uM), 0.839% (inactive); in test [2] (Library stock concentration: 123 uM) it was 0.265% (inactive). Besides, the p53-positive nuclei, normalised was 0.43% (inactive) in test [2] (Library stock concentration: 370 uM); 0.292% (inactive) in test [2] (Library stock concentration: 1.111 mM); 0.443% (inactive) in test [2] (Library stock concentration: 3.333 mM); 0.266% (inactive) in test [2] (setting [5]); -0.0685% in test [2] (measured here: p53 positive nuclei at 24 h, Library stock concentration: 500 nM); 0.0513% in test [2] (measured here: p53 positive nuclei at 24 h, Library stock concentration: 1.5 uM). Also, the p53-positive nuclei, normalised is 0.0647% in test [2] (measured here: p53 positive nuclei at 24 h, Library stock concentration: 4.6 uM); -0.0822% in test [2] (measured here: p53 positive nuclei at 24 h, Library stock concentration: 13.7 uM); 0.108% in test [2] (measured here: p53 positive nuclei at 24 h, Library stock concentration: 41 uM); 0.0172% in test [2] (measured here: p53 positive nuclei at 24 h, Library stock concentration: 123 uM); -0.0726% in test [2] (measured here: p53 positive nuclei at 24 h, Library stock concentration: 370 uM); -0.0774% in test [2] (measured here: p53 positive nuclei at 24 h, Library stock concentration: 1.111 mM). For the same compound, the p53-positive nuclei, normalised is 0.296% in test [2] (measured here: p53 positive nuclei at 24 h, Library stock concentration: 3.333 mM) and -0.0521% in test [2] (setting [6]).

Regarding `CC(C)(C)Nc1nc2cc(Cl)c(Cl)cc2nc1S(C)(=O)=O`, the nuclei count, normalised came to 108% in test [1] (measured here: cell number at 24 h, Library stock concentration: 46 uM); 105% in test [1] (measured here: cell number at 24 h, Library stock concentration: 278 uM); 93.6% in test [1] (measured here: cell number at 24 h, Library stock concentration: 1.67 mM); 44.4% in test [1] (setting [3]); 118% in test [1] (measured here: cell number at 48 h, Library stock concentration: 46 uM); 109% in test [1] (measured here: cell number at 48 h, Library stock concentration: 278 uM). In addition, the nuclei count, normalised in test [1] (measured here: cell number at 48 h, Library stock concentration: 1.67 mM) turned out to be 106%; in test [1] (setting [4]) it was 50%. Also, the p53-positive nuclei, normalised in test [2] (Library stock concentration: 46 uM) was -0.222% (inactive); in test [2] (Library stock concentration: 278 uM), -0.1% (inactive); in test [2] (Library stock concentration: 1.67 mM), -0.239% (inactive); in test [2] (setting [5]), 1.33% (inactive); in test [2] (measured here: p53 positive nuclei at 24 h, Library stock concentration: 46 uM) it was -0.151%; in test [2] (measured here: p53 positive nuclei at 24 h, Library stock concentration: 278 uM), -0.151%. Besides, the p53-positive nuclei, normalised is 0.616% in test [2] (measured here: p53 positive nuclei at 24 h, Library stock concentration: 1.67 mM) and 1.86% in test [2] (setting [6]).

Turning to `CC(C)CC1(CO)CCCN(C(=O)c2cccc(C#CC(C)(C)O)c2)C1` (stereo not given), the nuclei count, normalised in test [1] (setting [11]) was 99%; in test [1] (setting [12]), 100%. For the same compound, the p53-positive nuclei, normalised in test [2] (concentration not given here) was 0.108% (inactive); in test [2] (setting [13]), 0.27%.

For `O=C(O)C1=CC(O)C(O)C(O)C1` (stereo not given), the nuclei count, normalised in test [1] (setting [7]) and in test [1] (setting [8]) was 109% each time. Also, the p53-positive nuclei, normalised is -0.187% (inactive) in test [2] (setting [9]) and -0.275% in test [2] (setting [10]).

Turning to `O=C(O)c1cc(-c2ccccc2)nc2ccccc12`, the nuclei count, normalised in test [1] (setting [7]) turned out to be 111%; in test [1] (setting [8]), 106%. The p53-positive nuclei, normalised in test [2] (setting [9]) was -0.105% (inactive); in test [2] (setting [10]), -0.282%.

In the case of `COc1cc2ncc(-c3ccccc3)nc2cc1OC`, the nuclei count, normalised was determined as 78.5% in test [1] (setting [7]) and 45.1% in test [1] (setting [8]). The p53-positive nuclei, normalised in test [2] (setting [9]) was 55.2% (active); in test [2] (setting [10]) it was 3.05%.

The values above are taken from PubChem BioAssay AID1508601 (ICCB-Longwood Screening Facility, Harvard Medical School, 2020).
